Assay results: PubChem BioAssay (NCATS);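 active = compounds whose dose series gives a full or clear partial fitted curve of increased nuclear translocation; inconclusive = weak partial curve or effect only at the top dose; inactive = no dose-dependent translocation response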

biological target: Glucocorticoid receptor (Homo sapiens) (UniProt P04150); assay: GR-GFP Redistribution (AID 450); details: U2OS GR-GFP nuclear translocation, laser cytometry, 2 h; series mostly up to 20.6 µM
Potency is read from the fitted curve at half-maximal effect.

Sequence of Glucocorticoid receptor (Homo sapiens) (P04150 whole entry, looked up): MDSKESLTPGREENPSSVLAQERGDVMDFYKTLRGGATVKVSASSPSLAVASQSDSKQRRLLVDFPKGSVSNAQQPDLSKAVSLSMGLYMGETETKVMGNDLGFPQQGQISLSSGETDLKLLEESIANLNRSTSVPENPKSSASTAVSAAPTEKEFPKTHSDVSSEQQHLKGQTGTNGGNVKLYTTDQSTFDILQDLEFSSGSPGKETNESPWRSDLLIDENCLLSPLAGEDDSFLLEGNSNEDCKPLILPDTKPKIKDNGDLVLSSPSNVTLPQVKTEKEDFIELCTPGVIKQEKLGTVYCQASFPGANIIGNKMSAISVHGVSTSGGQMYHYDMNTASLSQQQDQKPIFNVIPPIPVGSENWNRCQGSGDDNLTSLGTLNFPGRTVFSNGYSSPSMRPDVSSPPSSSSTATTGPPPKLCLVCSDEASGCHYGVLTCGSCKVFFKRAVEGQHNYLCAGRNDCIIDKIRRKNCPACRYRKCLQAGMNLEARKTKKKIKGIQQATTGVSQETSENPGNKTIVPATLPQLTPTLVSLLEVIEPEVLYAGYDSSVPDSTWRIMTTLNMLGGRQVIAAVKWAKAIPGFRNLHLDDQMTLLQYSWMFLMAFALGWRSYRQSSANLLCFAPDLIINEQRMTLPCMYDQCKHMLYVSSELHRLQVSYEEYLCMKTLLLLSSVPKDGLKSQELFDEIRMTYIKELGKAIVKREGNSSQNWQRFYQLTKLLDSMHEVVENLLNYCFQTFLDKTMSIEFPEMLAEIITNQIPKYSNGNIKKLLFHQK

Potency, inactive:
CN(C)c1nc2sc3c(c2c(=O)n1C)CC(C)(C)OC3 > 20.6 µM, Cc1cccc(N2CC(=O)N(c3cccc(C)c3)CC2=O)c1 > 20.6 µM, CC(C)(C)n1nnc(CCc2nnn(C(C)(C)C)n2)n1 > 20.6 µM, CCOC(=O)c1c(N)sc2c1CCC1C(=O)N(C3CCCCC3)C(=O)C21 (stereo not drawn) > 20.6 µM, CC(C)C1Cc2c(C#N)c(N)n(C)c(=S)c2CO1 (stereo not drawn) > 20.6 µM, CC(=O)c1ccc(O)c(CO)c1 > 20.6 µM, Cc1ccc(-n2c(SCC(=O)NCc3ccco3)nc3nc4c(cc3c2=O)COC(C)(C)C4)cc1 > 20.6 µM, O=C(NC1CCCCC1)Nn1c(-c2ccccc2)nc2ccccc2c1=O > 20.6 µM, COc1ccccc1C1/C(=C(\O)c2ccc3c(c2)OCCO3)C(=O)C(=O)N1CCCN(C)C (stereo not drawn) > 20.6 µM, Cc1cc(C)nc(NC2=NCC(=O)N2c2ccc(Cl)cc2)n1 > 20.6 µM, Oc1ccccc1CNn1cnnc1 > 20.6 µM, CCCC(CCC(=O)Nc1ccc(C(=O)OCC)cc1)C(=O)O (stereo not drawn) > 20.6 µM, COC(=O)C1=C(N)Oc2cc(C)[nH]c(=O)c2C1c1ccncc1 (stereo not drawn) > 20.6 µM, CC(=O)Oc1oc(-c2ccccc2)nc1/C=N/c1ccccn1 > 20.6 µM, CC(C)(C)C1=Nn2c(nnc2-c2ccccn2)SC1 > 20.6 µM, O=C(O)CC(C(=O)OCC1CCCO1)N1CCOCC1 (stereo not drawn) > 20.6 µM, COc1ccc(C2=Nn3c(nnc3-c3ccccn3)SC2)cc1OC > 20.6 µM, CCOc1ccc(/C(O)=C2/C(=O)C(=O)N(CCN(CC)CC)C2c2ccco2)cc1 (stereo not drawn) > 20.6 µM, Cc1cc2ccccc2cc(C)c1=O > 20.6 µM, CSc1nc2sc3c(c2c(=O)n1C1CCCCC1)CCN(C)C3 > 20.6 µM, CCCCNC(=O)c1cc2n(n1)C(C(F)(F)F)CC(c1ccccc1)N2 (stereo not drawn) > 20.6 µM, COc1cc(-c2cc(C(F)(F)F)n3ncc(C(=O)O)c3n2)cc(OC)c1OC > 20.6 µM, COC(=O)c1sc(NC(C)=O)c(C(=O)OC)c1C > 20.6 µM, O=C1CC(c2ccccc2)n2nc(NS(=O)(=O)c3ccccc3)nc2N1 (stereo not drawn) > 20.6 µM, COC(=O)c1ccc(C2NC(C(=O)O)CS2)cc1 (stereo not drawn) > 20.6 µM, COCCNc1nc2c(c(=O)n(Cc3ccc(OC)cc3)c(=O)n2C)n1C > 20.6 µM, CC(C)CC(NC(=O)OC(C)(C)C)C(=O)NCc1ccccc1 (stereo not drawn) > 20.6 µM, CCCCOc1ccc(C(=O)Nc2ccc(N3CCN(C(C)=O)CC3)cc2)cc1 > 20.6 µM, COc1cc(C2C3C(=O)N(c4ccc(F)cc4)C(=O)C3ON2c2ccccc2)ccc1O (stereo not drawn) > 20.6 µM, O=c1[nH]cnc2cc(-c3ccccc3)sc12 > 20.6 µM, O=C(NO)c1ccccc1O > 20.6 µM, Cc1ccc(SCc2[nH]nc3c2C(c2ccc(C)o2)C(C#N)=C(N)O3)cc1 (stereo not drawn) > 20.6 µM, O=C1C2ON(c3ccccc3)C(c3cccnc3)C2C(=O)N1Cc1ccccc1 (stereo not drawn) > 20.6 µM
